Records with an inconclusive call do not appear. Calls of active or inactive are those of the source.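 Rule for the calls, unless noted: active = viability loss from added drug above about 55%, and viability with drug at most 40%, in both replicates (limit read from the data, passing the limit was not always enough); inconclusive = both conditions met in only one replicate; inactive = neither replicate meets both conditions.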
What was measured:
[1] = reduced viability of SK-BR-3 breast cancer cells – cell-based, 24 h, human, pilot screen (AID 572;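 active = viability at or below 10% of carrier control in both of two separate runs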;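 note: compound exposure lasted between 18 and 24 h rather than exactly 24 h; 100% = carrier-treated control wells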); conditions: SK-BR-3 viability, CellTiter-Glo luminescence, at 10 µM, stronger effect = lower value
[2] = HUVEC growth inhibition – cell-based, human, primary screen (AID 575;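 active = viability at or below 30% in both replicate assays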;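 note: 100% = median of untreated cell wells with 0.1% DMSO on each plate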); conditions: HUVEC proliferation, CellTiter-Glo luminescence, 72 h; at 10 µM; stronger effect = lower value
[3] = H69AR cell proliferation blockers – human, duplicate replicates, primary screen (AID 580;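 active = viability at or under a set limit in both replicates, limit being median viability minus 3 SD, cut at about 48% in these data, passing the limit was not always enough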;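 note: 100% = mean luminescence of untreated wells and 0% = no signal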); conditions: H69AR lung tumor cells viability, ATP luminescence, 72 h; at 10 µM; stronger effect = lower value
[4] = MRP1 drug-resistance reversers in H69AR cells – cell-based, doxorubicin co-treatment, pilot screen (AID 601); conditions: CellTiter-Glo, 72 h, at 10 µM; for differential viability (reversal): stronger effect = higher value
[5] = yeast transport mutant growth inhibition pilot in 384-well plates, post-Golgi transport modulator project (AID 636; in the data active = inhibition above about 31%); conditions: absorbance 615 nm, about 18 h, stronger effect = higher value
[6] = growth suppression of yeast trafficking mutant, preliminary HTS, modulators of trafficking downstream of Golgi apparatus project, 1536-format plate, OD 615 nm (AID 637; in the data active = inhibition above about 30%); conditions: yeast transport mutant growth, absorbance 615 nm, 18 h; stronger effect = higher value
[7] = Her2 expression decrease, cell viability multiplex – SKBR3 breast tumor cells, AlphaScreen, ATP viability, primary screen (AID 461;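 active = Her2 level under about 52% in both replicate screens, with viability over 70% of control, limit read from the data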;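 for Her2 level: lower value means less Her2 protein in the cells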;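 for viability: percent of carrier control wells set as 100% viability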); conditions: SKBR3 Her2 protein level, 18-24 h, measured here: SKBR3 viability, ATP luminescence, at 10 µM
[8] = target: Receptor tyrosine-protein kinase erbB-2 (Homo sapiens) (UniProt P04626); assay: as above; conditions: 18-24 h, at 10 µM, stronger effect = lower value
Chain of Receptor tyrosine-protein kinase erbB-2 (Homo sapiens) (P04626 whole entry, looked up): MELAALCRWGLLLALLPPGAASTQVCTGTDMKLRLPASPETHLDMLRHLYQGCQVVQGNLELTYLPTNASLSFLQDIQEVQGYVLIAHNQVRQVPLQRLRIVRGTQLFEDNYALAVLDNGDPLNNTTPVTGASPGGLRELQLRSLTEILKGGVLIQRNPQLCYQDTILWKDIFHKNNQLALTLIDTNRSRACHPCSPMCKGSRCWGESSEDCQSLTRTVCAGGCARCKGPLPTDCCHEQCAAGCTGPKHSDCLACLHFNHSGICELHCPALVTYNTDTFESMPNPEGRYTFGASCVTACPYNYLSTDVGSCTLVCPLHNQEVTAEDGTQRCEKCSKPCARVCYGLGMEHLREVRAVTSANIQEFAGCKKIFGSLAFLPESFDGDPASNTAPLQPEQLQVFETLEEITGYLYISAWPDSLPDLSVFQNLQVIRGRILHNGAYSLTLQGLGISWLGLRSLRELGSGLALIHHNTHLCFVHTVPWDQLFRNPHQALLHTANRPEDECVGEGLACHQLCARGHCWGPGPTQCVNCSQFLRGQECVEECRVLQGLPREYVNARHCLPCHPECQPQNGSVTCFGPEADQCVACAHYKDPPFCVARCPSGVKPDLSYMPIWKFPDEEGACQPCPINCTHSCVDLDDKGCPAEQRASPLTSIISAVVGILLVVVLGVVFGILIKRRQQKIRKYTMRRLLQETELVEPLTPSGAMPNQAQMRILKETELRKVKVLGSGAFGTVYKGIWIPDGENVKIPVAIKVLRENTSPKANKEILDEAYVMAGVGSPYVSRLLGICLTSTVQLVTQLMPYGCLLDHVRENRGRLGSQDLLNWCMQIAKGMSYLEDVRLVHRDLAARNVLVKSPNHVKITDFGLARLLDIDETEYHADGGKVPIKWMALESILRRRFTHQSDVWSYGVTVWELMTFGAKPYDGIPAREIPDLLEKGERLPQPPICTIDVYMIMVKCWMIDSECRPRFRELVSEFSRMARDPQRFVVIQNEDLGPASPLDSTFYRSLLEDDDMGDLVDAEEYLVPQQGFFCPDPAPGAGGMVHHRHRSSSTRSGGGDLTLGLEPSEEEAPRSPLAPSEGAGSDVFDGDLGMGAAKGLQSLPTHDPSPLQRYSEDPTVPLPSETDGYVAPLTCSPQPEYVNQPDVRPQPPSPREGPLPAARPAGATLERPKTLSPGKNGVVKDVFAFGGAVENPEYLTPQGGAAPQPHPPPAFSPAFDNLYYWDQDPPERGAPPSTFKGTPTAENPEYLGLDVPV

[9] = S. cerevisiae growth inhibition in restrictive medium, OD615, pilot screen, restrictive growth control, yeast lifespan reduction project (AID 706;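 active = growth inhibition above a set limit, 3 SD over mean compound inhibition, in both replicates, cut at about 43% in these data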;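 note: modified DeaD lifespan yeast strain shifted to restrictive glucose medium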); conditions: OD615, 48 h, at 10 µM, stronger effect = higher value
[10] = doxorubicin toxicity protection in MRP-1 cells – H69AR cells, CellTiter-Glo, duplicate, MRP-1 activator project, pilot screen (AID 807;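 active = viability increase at or above a cutoff of the median across tested compounds plus 3 SD, cut at about 8.5% in these data, passing the limit was not always enough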;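 note: compound pretreatment 18-22 h then 72 h combined with doxorubicin; 0% = doxorubicin alone and 100% = vehicle without doxorubicin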); conditions: H69AR viability with doxorubicin, CellTiter-Glo luminescence; at 10 µM; stronger effect = higher value
[11] = viability of HCT116 without oncogenic beta-catenin – human colon tumor cells, pilot screen (AID 823;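 active = cell viability at or below a set limit in both duplicate runs, the limit being the all-compound median minus 4 SD, cut at about 23% in these data, passing the limit was not always enough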;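 note: 0% = wells killed by 20 µM Hyamine and 100% = untreated DMSO cell wells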); conditions: HCT116 beta-catenin knockout viability, CellTiter-Glo, 60 h; at 10 µM; stronger effect = lower value
[12] = viability of PTEN-null HCT116 cells – cell-based, HCT116 clonal line, CellTiter-Glo, pilot screen (AID 824;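 active = viability at or below 27.92% in each of two runs, the all-compound median minus 4 SD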;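 note: 0% = 20 µM Hyamine control and 100% = vehicle cell control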); conditions: HCT116 PTEN-deleted viability, 60 h, at 10 µM, stronger effect = lower value
[13] = RAM pathway blockade in budding yeast – dse1pr::URA3 reporter, 5-FOA selection, pilot screen (AID 869;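 active = inhibition over a set limit, the all-compound mean plus 3 SD, in both replicate runs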;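 note: 0% = DMSO wells with no growth and 100% = 10 µM 1-NA-PP1 with full growth; RAM network block rescues cells from 5-FOA so hits raise OD615 growth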); conditions: S. cerevisiae dse1pr::URA3 5-FOA growth, OD615, 2 d; at 10 µM; stronger effect = higher value; strain carries analog-sensitive mutant Cbk1 kinase
[14] = H69AR cells + 2 uM doxorubicin, measured here: viability with 2 uM doxorubicin, stronger effect = lower value
[15] = H69AR cells, compound alone cytotoxicity

## Cc1ccc(C)c(CSc2nnc(CCN)o2)c1
[1]
  viability: 101% (inactive)
[2]
  viability: 41.5% (inactive)
[3]
  viability: 71.2% (inactive)
[4]; H69AR cells + 2 uM doxorubicin
  differential viability (reversal): -20.6% (inactive)
[4]; [14]
  viability: 91.8%
[4]; [15]
  viability: 71.2%
[5]
  inhibition: -7.67% (inactive)
[6]
  inhibition: 5.45% (inactive)

## N#Cc1ccccc1Cn1c(=O)n(Cc2ccc(C(=O)NCc3ccco3)cc2)c(=O)c2sccc21
[7]
  viability: 75.5%
[8]
  Her2 level: 80% (inactive)
[1]
  viability: 75.5% (inactive)
[3]
  viability: 77.8% (inactive)
[4]; H69AR cells + 2 uM doxorubicin
  differential viability (reversal): 9.52% (inactive)
[4]; [14]
  viability: 68.3%
[4]; [15]
  viability: 77.8%
[5]
  inhibition: -1.28% (inactive)
[6]
  inhibition: -1.67% (inactive)
[9]
  growth inhibition: -22.5% (inactive)
[10]
  viability increase: -4.44% (inactive)
[11]
  viability: 91.3% (inactive)
[12]
  viability: 79.5% (inactive)
[13]
  inhibition: 2.11% (inactive)

## Cn1c(=O)[nH]c(=O)c2c1nc(CN1CCN(c3cccc(Cl)c3)CC1)n2CCc1ccccc1
[7]
  viability: 75%
[8]
  Her2 level: 96% (inactive)
[1]
  viability: 75% (inactive)
[4]; H69AR cells + 2 uM doxorubicin
  differential viability (reversal): -1.32% (inactive)
[4]; [14]
  viability: 24.8%
[4]; [15]
  viability: 23.5%
[5]
  inhibition: -1.04% (inactive)
[6]
  inhibition: -6.98% (inactive)

## COc1cc(C)nc(N2CCCC(C(=O)Nc3cccc(Cl)c3Cl)C2)n1 (stereo not drawn)
[7]
  viability: 71%
[8]
  Her2 level: 62.5% (inactive)
[1]
  viability: 71% (inactive)
[4]; H69AR cells + 2 uM doxorubicin
  differential viability (reversal): -1.86% (inactive)
[4]; [14]
  viability: 58.3%
[4]; [15]
  viability: 56.4%
[5]
  inhibition: 0.39% (inactive)
[6]
  inhibition: -10.2% (inactive)

## Nc1nc(N)c2nc(-c3ccccc3)c(N)nc2n1
[1]
  viability: 128% (inactive)
[2]
  viability: 90.5% (inactive)
[3]
  viability: 73.3% (inactive)
[4]; H69AR cells + 2 uM doxorubicin
  differential viability (reversal): -4.71% (inactive)
[4]; [14]
  viability: 78%
[4]; [15]
  viability: 73.3%
[5]
  inhibition: -2.08% (inactive)
[6]
  inhibition: 1.5% (inactive)

## CCOC(=O)c1cc2sc(C)cc2n1CC(=O)NCc1ccc(F)cc1
[7]
  viability: 65%
[8]
  Her2 level: 73% (inactive)
[1]
  viability: 65% (inactive)
[3]
  viability: 69.4% (inactive)
[4]; H69AR cells + 2 uM doxorubicin
  differential viability (reversal): 17.1% (inactive)
[4]; [14]
  viability: 52.3%
[4]; [15]
  viability: 69.4%
[5]
  inhibition: -6.32% (inactive)
[6]
  inhibition: -3% (inactive)

## O=C(CCCCCn1c(=S)[nH]c2cc3c(cc2c1=O)OCO3)N1CCN(Cc2ccccc2)CC1
[7]
  viability: 83%
[8]
  Her2 level: 77.5% (inactive)
[1]
  viability: 83% (inactive)
[4]; H69AR cells + 2 uM doxorubicin
  differential viability (reversal): 7.46% (inactive)
[4]; [14]
  viability: 55.3%
[4]; [15]
  viability: 62.7%
[5]
  inhibition: -4.73% (inactive)
[6]
  inhibition: -0.66% (inactive)

## CSc1ncc(Cl)c(C(=O)Nc2ccc(S(=O)(=O)N3CCOCC3)cc2)n1
[1]
  viability: 85% (inactive)
[2]
  viability: 97% (inactive)
[3]
  viability: 101% (inactive)
[4]; H69AR cells + 2 uM doxorubicin
  differential viability (reversal): 9.55% (inactive)
[4]; [14]
  viability: 91.8%
[4]; [15]
  viability: 101%
[5]
  inhibition: -7.67% (inactive)
[6]
  inhibition: 0.36% (inactive)

## O=C1c2ccccc2NC2CCCCCN12 (stereo not drawn)
[1]
  viability: 108% (inactive)
[2]
  viability: 92.9% (inactive)
[3]
  viability: 100% (inactive)
[4]; H69AR cells + 2 uM doxorubicin
  differential viability (reversal): 10.3% (inactive)
[4]; [14]
  viability: 89.8%
[4]; [15]
  viability: 100%
[5]
  inhibition: -2.34% (inactive)
[6]
  inhibition: 1.48% (inactive)

## CCCc1cc(-n2ccnc2)n2c(nc3ccccc32)c1C#N
[7]
  viability: 89.5%
[8]
  Her2 level: 74% (inactive)
[1]
  viability: 89.5% (inactive)
[4]; H69AR cells + 2 uM doxorubicin
  differential viability (reversal): -10.1% (inactive)
[4]; [14]
  viability: 55.8%
[4]; [15]
  viability: 45.8%
[5]
  inhibition: -3.92% (inactive)
[6]
  inhibition: 2.06% (inactive)

## CNCCC=C1c2ccccc2CCc2ccccc21
[1]
  viability: 23%
[2]
  viability: 71.6% (inactive)
[3]
  viability: 80.1% (inactive)
[4]; H69AR cells + 2 uM doxorubicin
  differential viability (reversal): 4.63% (inactive)
[4]; [14]
  viability: 75.5%
[4]; [15]
  viability: 80.1%

## Nc1ncnc2oc(-c3ccco3)c(-c3ccco3)c12
[7]
  viability: 96.5%
[8]
  Her2 level: 77% (inactive)
[1]
  viability: 96.5% (inactive)
[3]
  viability: 75.7% (inactive)
[4]; H69AR cells + 2 uM doxorubicin
  differential viability (reversal): 7.29% (inactive)
[4]; [14]
  viability: 68.4%
[4]; [15]
  viability: 75.7%
[5]
  inhibition: -0.13% (inactive)
[6]
  inhibition: -4.03% (inactive)

## Cc1cc(NC(=O)c2ccccc2)ncc1NC(=O)c1ccco1
[1]
  viability: 94% (inactive)
[2]
  viability: 96.2% (inactive)
[3]
  viability: 109% (inactive)
[4]; H69AR cells + 2 uM doxorubicin
  differential viability (reversal): 9.27% (inactive)
[4]; [14]
  viability: 99.9%
[4]; [15]
  viability: 109%
[5]
  inhibition: -4.42% (inactive)
[6]
  inhibition: 0.32% (inactive)

## COc1cc2nc(SCC(=O)NC3CC3)n(CCC3=CCCCC3)c(=O)c2cc1OC
[7]
  viability: 102%
[8]
  Her2 level: 107% (inactive)
[1]
  viability: 102% (inactive)
[3]
  viability: 74.5% (inactive)
[4]; H69AR cells + 2 uM doxorubicin
  differential viability (reversal): 9.46% (inactive)
[4]; [14]
  viability: 65.1%
[4]; [15]
  viability: 74.5%
[5]
  inhibition: -2.11% (inactive)
[6]
  inhibition: -4.33% (inactive)

## CCCc1ccc(Oc2cn[nH]c2-c2ccc(O)c(C)c2O)cc1
[7]
  viability: 106%
[8]
  Her2 level: 76.5% (inactive)
[1]
  viability: 106% (inactive)
[4]; H69AR cells + 2 uM doxorubicin
  differential viability (reversal): -26.3% (inactive)
[4]; [14]
  viability: 34.6%
[4]; [15]
  viability: 8.33%
[5]
  inhibition: 100% (active)
[6]
  inhibition: 100% (active)

## O=C(NC1CCCC1)C(c1cccs1)N(C(=O)c1ccno1)c1ccccc1 (stereo not drawn)
[7]
  viability: 57.5%
[8]
  Her2 level: 92% (inactive)
[2]
  viability: 95.2% (inactive)
[3]
  viability: 91.2% (inactive)
[4]; H69AR cells + 2 uM doxorubicin
  differential viability (reversal): 6.13% (inactive)
[4]; [14]
  viability: 85.1%
[4]; [15]
  viability: 91.2%
[5]
  inhibition: -3.78% (inactive)
[6]
  inhibition: 5.08% (inactive)

## Clc1ccc(Cl)c(-c2nn3c(COc4ccccc4)nnc3s2)c1
[7]
  viability: 96%
[8]
  Her2 level: 69% (inactive)
[1]
  viability: 96% (inactive)
[3]
  viability: 72.9% (inactive)
[4]; H69AR cells + 2 uM doxorubicin
  differential viability (reversal): 1.02% (inactive)
[4]; [14]
  viability: 71.9%
[4]; [15]
  viability: 72.9%
[5]
  inhibition: -5.07% (inactive)
[6]
  inhibition: 5.32% (inactive)

## CCOC(=O)c1c(C)oc2c1c1c(c3ccccc32)OCN(Cc2cccnc2)C1
[7]
  viability: 83.5%
[8]
  Her2 level: 75% (inactive)
[1]
  viability: 83.5% (inactive)
[4]; H69AR cells + 2 uM doxorubicin
  differential viability (reversal): 29.8% (inactive)
[4]; [14]
  viability: 21.8%
[4]; [15]
  viability: 51.6%
[5]
  inhibition: -0.39% (inactive)
[6]
  inhibition: -5.33% (inactive)

Reference: PubChem BioAssay
